We go through 25 molecules from PubChem BioAssay AID841 (Emory University Molecular Libraries Screening Center, 2007).

Screen size: about 140,000 compounds; about 2,100 (1.5%) were called active. The sample holds actives, similar compounds and a random draw of the others, so the mix is not that of the screen. A number with no mark means an inactive call. Cut-off read from the data, not from the text of the source: active = protection mostly above about 24% (no sharp cut-off); inactive = mostly below about 26%.

A short description of the assay: blockers of measles virus-induced cell death – single point, MLSMR library, absorbance, measles RdRp inhibitor project, primary screen (AID 841). To be noted: Measles virus-infected cells, CPE protection, at 4 µM, hits give high values.
As for `Cc1n[nH]c(=S)n1/N=C/c1ccc(Br)o1`, the protection (pct of control) was 7.57%.

For the molecule `CN(C)/C(=N\OC(=O)c1ccccc1)c1nonc1N`, the protection (pct of control) is 10.6%.

Take `CCCCOc1ccc(NC(=O)[C@@H]2CCCN2C(=O)C2CCN(S(=O)(=O)c3ccc(C)cc3)CC2)cc1`: the protection (pct of control) was 12.8%.

On to `Fc1ccc(CNCc2ccc(Br)cc2)cc1`, for which the protection (pct of control) was 8.72%.

In the case of `O=C(COC(=O)/C=C/c1nc2ccccc2s1)Nc1ccccc1Oc1ccccc1`, the protection (pct of control) is 1.41%.

`Cc1cc(=O)oc2ccc(OCC(=O)O)cc12`: the protection (pct of control) is 16.4%.

Regarding `Cc1cc(C)c(S(=O)(=O)N2C=CC(C(F)(F)F)=NCC2)c(C)c1`, the protection (pct of control) is 30.8% (active).

As for `COc1cc(/C=C(/NC(=O)c2ccc(Cl)cc2Cl)C(=O)O)cc(OC)c1OC`, the protection (pct of control) is 8.92%.

With `CC(C)NC(=S)N1CCN(S(C)(=O)=O)CC1`, the protection (pct of control) is 39.7%.

Regarding `COc1ccc(-c2csc3ncnc(Oc4ccc5c(C)cc(=O)oc5c4)c23)cc1`, the protection (pct of control) is 6.48%.

In the case of `COc1cc(-c2cc(C(=O)OCC(=O)Nc3ccc4c(c3)OCO4)c3ccccc3n2)cc(OC)c1OC`, the protection (pct of control) was 4.84%.

`Cc1ccc(-n2ncc3c(Nc4cccc(C(=O)O)c4)ncnc32)cc1`: the protection (pct of control) is 7.56%.

For `COc1cc(C2CC(=O)c3cnc(NC(C)=O)nc3C2)cc(OC)c1OC` (stereo not given), the protection (pct of control) was 62.5% (active).

`CCC(=O)Nc1cccc(NC(=O)c2cccnc2)c1`: the protection (pct of control) is 5.87%.

Regarding `Cc1cc(NC(=O)CSc2nnc(-c3ccc(Cl)s3)o2)no1`, the protection (pct of control) is 86.1% (active).

In the case of `CCCCOc1ccc(C(=O)NN2CCN(C)CC2)cc1`, the protection (pct of control) was 24.4%.

With `Cc1ccc(-c2nc3c(cnn3-c3ccccc3)c(=O)o2)cc1`, the protection (pct of control) is 8.52%.

For `O=C(NNC1CC(=O)N(c2cccc(Cl)c2)C1=O)c1cccnc1` (stereo not given), the protection (pct of control) is 8.5%.

In the case of `CCCCCOc1ccc(/C=C/C(=O)NCCc2nc3ccccc3[nH]2)cc1OC`, the protection (pct of control) is 1.18%.

Take `Cc1c(NC(=S)NCc2ccc(F)cc2)cccc1[N+](=O)[O-]`: the protection (pct of control) was 18%.

For the molecule `CCOc1ccccc1C1C(C(=O)OC)=CN(C)C=C1C(=O)OC`, the protection (pct of control) is 48.9% (active).

Turning to `COc1ccc(/C=C/C(=O)Nc2ccc3c(c2)OCCO3)cc1OC`, the protection (pct of control) is 18.3%.

In the case of `COc1cc(Cl)c(C)cc1NC(=O)CSc1nnc(-c2cccnc2)n1Cc1ccco1`, the protection (pct of control) is 6.16%.

As to `O=c1cc(CSc2ccc(Cl)cc2)nc(N2CCOCC2)[nH]1`, the protection (pct of control) was 15.7%.

For the molecule `CC1(C)CCc2nc(SCc3ccccc3)c(C#N)cc2C1`, the protection (pct of control) is 17.7%.
